Test results from PubChem BioAssay (EPA / NIEHS).
Values joined by “and” are separate entries in the source; they are usually repeats but may differ in a detail not shown here. Identical values can stand only once. Results filed as inconclusive are left out. The source holds several records for some structures; these can differ, active in one and inactive in another. Active and inactive are the calls of the source. The calls were made as follows, unless noted: active = hit-call score of the fitted dose curve at least 0.9, where 1 is the maximum; inconclusive = response in the unintended direction; inactive = score below 0.9.

Tests used:
[1] = BSK_4H_Eotaxin3: BioMAP Diversity Plus: 4H Assay for Eotaxin 3 Biomarker Activity (AID 2283000; active = hit-call score of the fitted dose curve at least 0.9, where 1 is the maximum; inactive = score below 0.9); details: primary human endothelial cells (HUVEC); actives raise or lower the signal
How it was run: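 HUVEC, 24 h post-dose, ELISA for Eotaxin-3/CCL26. Gain or loss of signal fitted bidirectionally vs DMSO baseline.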

[2] = target: human Peroxisome Proliferator-activated Receptor alpha (PPARa), PPARA (gene 5465) (UniProt Q07869); assay: ATG_PPARa_TRANS: Attagene TRANS-FACTORIAL HepG2 Assay for human Peroxisome Proliferator-activated Receptor alpha (PPARa) (AID 2283001);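 as to AC50: potency for gain of reporter signal over DMSO so agonist or activator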
How it was run: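 Cells (HepG2) are transfected with multiple reporter transcription units, exposed to chemical for 24 h, then total RNA is reverse-transcribed and amplified. Labelled products are quantified by capillary electrophoresis; induction is referenced to DMSO.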

[3] = target: human Peroxisome Proliferator-activated Receptor delta (PPARd), PPARD (gene 5467) (UniProt Q03181); assay: ATG_PPARd_TRANS: Attagene TRANS-FACTORIAL HepG2 Assay for human Peroxisome Proliferator-activated Receptor delta (PPARd) (AID 2283002)
How it was run: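 HepG2 cells transiently transfected with multiplexed GAL4-UAS reporter units and exogenous chimeric NR-Gal4 proteins; 24 h compound exposure. Reporter mRNA measured by RT-PCR, 6-FAM labelling, HpaI digestion and capillary electrophoresis; gain of signal versus DMSO.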

[4] = read-out: Intercellular Adhesion Molecule 1 (ICAM1), ICAM1 (gene 3383); assay: BSK_3C_ICAM1: BioMAP Diversity Plus: 3C Assay for Intercellular Adhesion Molecule 1 (ICAM1) Biomarker Activity (AID 2283003; active = hit-call score of the fitted dose curve at least 0.9, where 1 is the maximum; inactive = score below 0.9); details: primary human endothelial cells (HUVEC); actives raise or lower the signal
How it was run: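 Chemicals are dosed onto primary human umbilical vein endothelium (3C system). After 24 h, ICAM-1 is measured by ELISA, and responses are fitted bidirectionally relative to DMSO.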

[5] = target: human Retinoic Acid Receptor beta (RARb), RARB (gene 5915) (UniProt P10826); assay: ATG_RARb_TRANS: Attagene TRANS-FACTORIAL HepG2 Assay for human Retinoic Acid Receptor beta (AID 2283004)
How it was run: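 HepG2 cells transiently transfected with multiplexed GAL4-UAS reporter units expressing chimeric NR–Gal4 fusions; 24 h compound exposure. Reporter mRNA quantified by RT-PCR, 6-FAM labelling, HpaI digestion and capillary electrophoresis; gain-of-signal fitted against DMSO baseline.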

[6] = target: Retinoic acid receptor alpha (Homo sapiens) (UniProt P10276); assay: ATG_RARa_TRANS: Attagene TRANS-FACTORIAL HepG2 Assay for human Retinoic Acid Receptor alpha (RARa) (AID 2283005)
How it was run: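 HepG2 cells transiently transfected with multiple reporter units expressing chimeric RARα-GAL4 fusion, with GAL4-UAS-driven reporters. After 24 h compound exposure, reporter mRNA induction quantified by RT-PCR and capillary electrophoresis with fluorescent labeling; gain-of-signal fitted relative to DMSO control.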

[7] = BSK_3C_Proliferation: Cell Proliferation Assessment in the BioMAP Diversity Plus: 3C Assay (AID 2283006; active = hit-call score of the fitted dose curve at least 0.9, where 1 is the maximum; inactive = score below 0.9;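 as to AC50: potency may reflect either rise or fall in cell number versus DMSO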); details: primary human endothelial cells (HUVEC)
How it was run: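 Cells (human umbilical vein endothelial, sub-confluent) receive test chemical; after 48 h they are fixed in 10% trichloroacetic acid, stained with 0.1% SRB and read at 560 nm. Activity is referenced to DMSO, fitting increases and decreases.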

[8] = target: Peroxisome proliferator-activated receptor gamma (Homo sapiens) (UniProt P37231); assay: ATG_PPARg_TRANS: Attagene TRANS-FACTORIAL HepG2 Assay for human Peroxisome Proliferator-activated Receptor-gamma (PPARg) (AID 2283007)
How it was run: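 HepG2 cells transiently transfected with multiplexed GAL4-UAS reporter units and exogenous chimeric NR-Gal4 proteins; reporter mRNA quantified after 24 h compound exposure by RT-PCR, fluorescent labelling, HpaI digestion and capillary electrophoresis; gain-of-signal fitted versus DMSO baseline.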

[9] = target: Nuclear receptor subfamily 1 group I member 2 (Homo sapiens) (UniProt O75469); assay: ATG_PXR_TRANS: Attagene TRANS-FACTORIAL HepG2 Assay for human Pregnane X Receptor (PXR) (AID 2283008)
How it was run: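 Transactivation by exogenous PXR–GAL4 fusion measured as reporter transcript induction after 24 h compound treatment of transfected human HepG2 cells. Read-out via RT-PCR and capillary electrophoresis of labelled fragments, fitted upward relative to DMSO.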

[10] = target: human RAR-related Orphan Receptor beta (RORb), RORB (gene 6096) (UniProt Q92753); assay: ATG_RORb_TRANS: Attagene TRANS-FACTORIAL HepG2 Assay for human RAR-related Orphan Receptor beta (RORb) (AID 2283010)
How it was run: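 Transfect HepG2 with multiple GAL4-UAS reporter transcription units; dose chemicals for 24 h; isolate RNA, reverse-transcribe and PCR-amplify reporter sequences; label, digest and resolve fragments by capillary electrophoresis; fit increases relative to DMSO.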

[11] = target: human RAR-related Orphan Receptor gamma (RORg), RORC (gene 6097) (UniProt P51449); assay: ATG_RORg_TRANS: Attagene TRANS-FACTORIAL HepG2 Assay for human RAR-related Orphan Receptor gamma (RORg) (AID 2283011)
How it was run: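 Readout: reporter transcript induction (RT-PCR, fluorescent primer extension, capillary electrophoresis) after 24 h compound exposure of transiently transfected HepG2 cells carrying a RORg-Gal4 chimera and GAL4-UAS reporters; DMSO served as baseline, with increasing signal fitted.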

[12] = target: Retinoic acid receptor RXR-alpha (Homo sapiens) (UniProt P19793); assay: ATG_RXRa_TRANS: Attagene TRANS-FACTORIAL HepG2 Assay for human Retinoid X Receptor alpha (RXRa) (AID 2283012)
How it was run: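 Measures exogenous chimeric NR-GAL4 activity in transfected HepG2 liver cells after 24 h of dosing. Induced reporter mRNA was detected by RT-PCR with capillary electrophoresis, and gain of signal was analysed against DMSO.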

[13] = target: human Retinoid X Receptor beta (RXRb), RXRB (gene 6257) (UniProt P28702); assay: ATG_RXRb_TRANS: Attagene TRANS-FACTORIAL HepG2 Assay for human Retinoid X Receptor beta (RXRb) (AID 2283013)
How it was run: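 Chimeric receptor-Gal4 activity was assessed in transiently transfected human HepG2 cells after 24 h exposure. Transcripts from GAL4-UAS reporters were quantified by fluorescent RT-PCR and capillary electrophoresis, with DMSO as negative control and baseline.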

[14] = target: human Thyroid Receptor alpha (THRa1), THRA (gene 7067) (UniProt P10827); assay: ATG_THRa1_TRANS: Attagene TRANS-FACTORIAL HepG2 Assay for human Thyroid Receptor alpha (THRa1) (AID 2283014)
How it was run: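 HepG2 cells transiently transfected with multiplexed GAL4-UAS reporter units for exogenous chimeric THRa1-Gal4; reporter mRNA measured 24 h after dosing by RT-PCR, 6-FAM labelling, HpaI digestion and capillary electrophoresis. Gain-of-signal fitted versus DMSO baseline.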

[15] = read-out: E-selectin (Homo sapiens) (UniProt P16581); assay: BSK_3C_Eselectin: BioMAP Diversity Plus: 3C Assay for Eselectin Biomarker Activity (AID 2283015; active = hit-call score of the fitted dose curve at least 0.9, where 1 is the maximum; inactive = score below 0.9); details: primary human endothelial cells (HUVEC); actives raise or lower the signal
How it was run: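 Primary human umbilical vein endothelial cells (3C system) were dosed with chemical and cell-surface E-selectin measured by ELISA 24 h later. Bidirectional curve fitting used DMSO as negative control and baseline.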

[16] = read-out: Interleukin-1 alpha (IL1a), IL1A (gene 3552); assay: BSK_BE3C_IL1a: BioMAP Diversity Plus: BE3C Assay for Interleukin-1 alpha (IL1a) Biomarker Activity (AID 2283016; active = hit-call score of the fitted dose curve at least 0.9, where 1 is the maximum; inactive = score below 0.9); details: primary human bronchial epithelial cells; actives raise or lower the signal
How it was run: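 Signal from IL-1a ELISA, taken 24 h after chemical dosing of human bronchial epithelial cells, is compared with DMSO as baseline using bidirectional curve fitting.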

[17] = read-out: Monocyte Chemoattractant Protein-1 (MCP1), CCL2 (gene 6347); assay: BSK_3C_MCP1: BioMAP Diversity Plus: 3C Assay for Monocyte Chemoattractant Protein-1 (MCP1) Biomarker Activity (AID 2283017; active = hit-call score of the fitted dose curve at least 0.9, where 1 is the maximum; inactive = score below 0.9); details: primary human endothelial cells (HUVEC); actives raise or lower the signal
How it was run: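 Primary human umbilical vein endothelial cells (3C system) were exposed to test chemical for 24 h, after which MCP-1 was quantified by ELISA. Activity was fitted bidirectionally against DMSO as negative control and baseline.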

[18] = read-out: Monocyte Chemoattractant Protein-1 (MCP1), CCL2 (gene 6347); assay: BSK_4H_MCP1: BioMAP Diversity Plus: 4H Assay for Monocyte Chemoattractant Protein-1 (MCP1) Biomarker Activity (AID 2283018; active = hit-call score of the fitted dose curve at least 0.9, where 1 is the maximum; inactive = score below 0.9); details: primary human endothelial cells (HUVEC); actives raise or lower the signal
How it was run: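 Endothelial cells from umbilical vein were treated with test chemical, then after 24 h MCP-1 levels were quantified by ELISA; endpoint values came from bidirectional fitting with DMSO as baseline of activity.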

[19] = read-out: Human Leukocyte Antigen - DR isotype (HLADR), HLA-DRA (gene 3122); assay: BSK_3C_HLADR: BioMAP Diversity Plus: 3C Assay for Human Leukocyte Antigen - DR isotype (HLADR) Biomarker Activity (AID 2283019; active = hit-call score of the fitted dose curve at least 0.9, where 1 is the maximum; inactive = score below 0.9); details: primary human endothelial cells (HUVEC); actives raise or lower the signal
How it was run: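 Primary human umbilical vein endothelial cells (3C system) were dosed with compound and cell-surface HLA-DR was quantified by ELISA at 24 h. Activity was fitted bidirectionally against DMSO as negative control and baseline.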

[20] = target: human Retinoic Acid Receptor gamma (RARg), RARG (gene 5916) (UniProt P13631); assay: ATG_RARg_TRANS: Attagene TRANS-FACTORIAL HepG2 Assay for human Retinoic Acid Receptor gamma (RARg) (AID 2283009)
How it was run: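 TRANS format measured activity of exogenous NR-GAL4 fusion (RARg) in transfected HepG2 liver cells after 24 h dosing. Induced reporter RNA was detected by RT-PCR/capillary electrophoresis fluorescence, analysed in the positive direction against DMSO.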

Measured: AC50

Chain of human Thyroid Receptor alpha (THRa1), THRA (gene 7067) (P10827 whole entry, looked up, the tested form may be a part): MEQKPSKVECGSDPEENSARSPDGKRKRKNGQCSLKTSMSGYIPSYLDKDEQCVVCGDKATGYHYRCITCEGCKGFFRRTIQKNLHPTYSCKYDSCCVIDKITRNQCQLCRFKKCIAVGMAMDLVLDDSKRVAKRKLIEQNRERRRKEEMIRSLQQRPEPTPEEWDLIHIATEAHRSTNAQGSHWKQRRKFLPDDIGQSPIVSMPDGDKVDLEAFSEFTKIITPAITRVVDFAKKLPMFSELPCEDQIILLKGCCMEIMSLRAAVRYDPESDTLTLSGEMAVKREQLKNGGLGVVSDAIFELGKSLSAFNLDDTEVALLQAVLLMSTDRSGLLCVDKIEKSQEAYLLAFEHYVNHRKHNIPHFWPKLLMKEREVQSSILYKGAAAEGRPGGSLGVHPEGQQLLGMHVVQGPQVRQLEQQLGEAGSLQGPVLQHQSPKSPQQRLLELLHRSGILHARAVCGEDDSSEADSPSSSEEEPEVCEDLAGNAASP
Chain of Peroxisome proliferator-activated receptor gamma (Homo sapiens) (P37231 whole entry, looked up, the tested form may be a part): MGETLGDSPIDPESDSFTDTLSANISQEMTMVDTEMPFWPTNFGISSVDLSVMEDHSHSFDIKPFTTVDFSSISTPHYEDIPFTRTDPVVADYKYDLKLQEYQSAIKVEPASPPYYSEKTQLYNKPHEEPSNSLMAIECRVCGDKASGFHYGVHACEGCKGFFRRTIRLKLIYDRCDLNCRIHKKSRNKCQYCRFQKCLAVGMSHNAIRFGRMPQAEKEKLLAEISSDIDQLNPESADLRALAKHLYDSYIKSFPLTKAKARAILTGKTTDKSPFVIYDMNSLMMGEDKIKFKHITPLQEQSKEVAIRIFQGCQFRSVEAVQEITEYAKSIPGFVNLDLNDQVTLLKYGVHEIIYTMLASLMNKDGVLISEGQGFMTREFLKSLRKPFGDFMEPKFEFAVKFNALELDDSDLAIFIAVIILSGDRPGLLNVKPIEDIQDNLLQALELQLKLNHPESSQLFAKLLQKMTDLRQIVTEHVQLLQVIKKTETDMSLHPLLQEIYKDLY
Chain of Nuclear receptor subfamily 1 group I member 2 (Homo sapiens) (O75469 whole entry, looked up, the tested form may be a part): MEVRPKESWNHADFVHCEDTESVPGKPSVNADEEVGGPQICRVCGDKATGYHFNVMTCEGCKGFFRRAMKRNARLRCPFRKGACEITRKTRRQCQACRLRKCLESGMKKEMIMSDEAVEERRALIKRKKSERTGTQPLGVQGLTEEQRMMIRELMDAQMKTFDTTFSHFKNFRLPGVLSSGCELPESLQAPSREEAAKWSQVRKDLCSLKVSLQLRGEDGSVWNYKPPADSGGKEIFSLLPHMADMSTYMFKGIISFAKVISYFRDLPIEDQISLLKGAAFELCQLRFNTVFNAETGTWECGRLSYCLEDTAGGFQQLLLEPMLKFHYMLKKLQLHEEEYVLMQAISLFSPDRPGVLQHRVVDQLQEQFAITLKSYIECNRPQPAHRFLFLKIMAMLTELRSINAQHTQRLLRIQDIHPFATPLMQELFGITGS
Chain of human RAR-related Orphan Receptor beta (RORb), RORB (gene 6096) (Q92753 whole entry, looked up, the tested form may be a part): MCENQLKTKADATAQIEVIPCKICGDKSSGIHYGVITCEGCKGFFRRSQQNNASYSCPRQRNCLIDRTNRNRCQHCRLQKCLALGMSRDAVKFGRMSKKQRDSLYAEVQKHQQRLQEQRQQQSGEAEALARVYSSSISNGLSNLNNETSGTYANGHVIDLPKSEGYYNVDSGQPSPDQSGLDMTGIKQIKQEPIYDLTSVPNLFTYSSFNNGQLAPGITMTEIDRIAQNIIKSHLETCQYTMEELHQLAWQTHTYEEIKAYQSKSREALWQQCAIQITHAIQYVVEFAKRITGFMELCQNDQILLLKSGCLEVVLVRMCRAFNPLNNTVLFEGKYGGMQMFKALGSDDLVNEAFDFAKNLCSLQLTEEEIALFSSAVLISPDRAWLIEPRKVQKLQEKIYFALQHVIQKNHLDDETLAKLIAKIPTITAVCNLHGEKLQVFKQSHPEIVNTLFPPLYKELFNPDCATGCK
Chain of human Retinoic Acid Receptor beta (RARb), RARB (gene 5915) (P10826 whole entry, looked up, the tested form may be a part): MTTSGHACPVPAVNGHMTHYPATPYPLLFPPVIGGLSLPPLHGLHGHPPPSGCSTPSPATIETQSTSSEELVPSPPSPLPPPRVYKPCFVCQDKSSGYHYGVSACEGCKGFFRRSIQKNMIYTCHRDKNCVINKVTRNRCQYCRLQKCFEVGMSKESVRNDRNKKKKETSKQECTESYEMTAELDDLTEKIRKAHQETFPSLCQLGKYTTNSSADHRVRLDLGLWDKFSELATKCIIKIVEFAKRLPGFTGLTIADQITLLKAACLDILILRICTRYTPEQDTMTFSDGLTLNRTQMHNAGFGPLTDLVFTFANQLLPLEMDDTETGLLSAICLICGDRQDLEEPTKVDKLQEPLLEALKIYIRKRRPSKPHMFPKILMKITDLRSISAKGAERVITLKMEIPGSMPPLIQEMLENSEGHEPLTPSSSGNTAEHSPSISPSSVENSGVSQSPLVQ
Chain of human Peroxisome Proliferator-activated Receptor delta (PPARd), PPARD (gene 5467) (Q03181 whole entry, looked up, the tested form may be a part): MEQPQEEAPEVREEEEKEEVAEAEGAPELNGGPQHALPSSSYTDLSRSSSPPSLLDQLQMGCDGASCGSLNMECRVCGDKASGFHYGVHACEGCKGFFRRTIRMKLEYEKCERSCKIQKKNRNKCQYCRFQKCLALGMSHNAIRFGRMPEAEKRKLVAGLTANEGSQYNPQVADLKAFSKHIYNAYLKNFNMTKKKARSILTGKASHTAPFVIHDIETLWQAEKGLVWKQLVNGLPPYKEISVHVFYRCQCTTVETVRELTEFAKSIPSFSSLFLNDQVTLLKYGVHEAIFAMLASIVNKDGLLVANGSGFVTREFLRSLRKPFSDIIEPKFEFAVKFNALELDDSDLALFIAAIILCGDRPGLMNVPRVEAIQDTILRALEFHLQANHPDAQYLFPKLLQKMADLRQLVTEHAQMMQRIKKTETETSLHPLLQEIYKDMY
Chain of human Retinoid X Receptor beta (RXRb), RXRB (gene 6257) (P28702 whole entry, looked up, the tested form may be a part): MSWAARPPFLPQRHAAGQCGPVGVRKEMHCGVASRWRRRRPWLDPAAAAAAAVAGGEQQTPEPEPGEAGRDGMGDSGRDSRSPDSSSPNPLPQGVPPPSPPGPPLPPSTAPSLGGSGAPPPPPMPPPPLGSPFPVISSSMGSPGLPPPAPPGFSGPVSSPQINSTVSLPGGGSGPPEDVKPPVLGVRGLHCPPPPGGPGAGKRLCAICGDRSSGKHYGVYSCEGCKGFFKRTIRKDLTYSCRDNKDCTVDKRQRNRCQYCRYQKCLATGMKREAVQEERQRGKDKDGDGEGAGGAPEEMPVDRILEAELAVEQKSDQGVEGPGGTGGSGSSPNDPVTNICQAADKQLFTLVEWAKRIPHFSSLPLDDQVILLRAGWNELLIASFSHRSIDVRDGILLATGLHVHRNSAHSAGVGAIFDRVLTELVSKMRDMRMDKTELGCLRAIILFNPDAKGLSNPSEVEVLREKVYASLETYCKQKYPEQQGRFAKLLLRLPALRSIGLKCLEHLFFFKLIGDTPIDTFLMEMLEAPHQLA
Chain of human RAR-related Orphan Receptor gamma (RORg), RORC (gene 6097) (P51449 whole entry, looked up, the tested form may be a part): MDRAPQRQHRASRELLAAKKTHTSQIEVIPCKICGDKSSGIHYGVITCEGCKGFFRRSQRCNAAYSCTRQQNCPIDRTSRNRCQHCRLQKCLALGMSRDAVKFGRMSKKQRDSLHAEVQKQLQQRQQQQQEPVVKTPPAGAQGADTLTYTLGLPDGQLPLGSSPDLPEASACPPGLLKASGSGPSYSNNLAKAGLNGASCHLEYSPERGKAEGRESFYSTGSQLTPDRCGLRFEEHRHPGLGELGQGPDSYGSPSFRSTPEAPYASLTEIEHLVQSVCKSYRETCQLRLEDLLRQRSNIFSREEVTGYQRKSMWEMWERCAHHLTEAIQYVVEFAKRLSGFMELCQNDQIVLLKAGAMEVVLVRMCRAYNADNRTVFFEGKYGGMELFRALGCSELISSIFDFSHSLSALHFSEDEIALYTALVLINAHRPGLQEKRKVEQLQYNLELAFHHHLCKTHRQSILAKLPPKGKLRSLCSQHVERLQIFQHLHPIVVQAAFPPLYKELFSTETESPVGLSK
Chain of E-selectin (Homo sapiens) (P16581 whole entry, looked up): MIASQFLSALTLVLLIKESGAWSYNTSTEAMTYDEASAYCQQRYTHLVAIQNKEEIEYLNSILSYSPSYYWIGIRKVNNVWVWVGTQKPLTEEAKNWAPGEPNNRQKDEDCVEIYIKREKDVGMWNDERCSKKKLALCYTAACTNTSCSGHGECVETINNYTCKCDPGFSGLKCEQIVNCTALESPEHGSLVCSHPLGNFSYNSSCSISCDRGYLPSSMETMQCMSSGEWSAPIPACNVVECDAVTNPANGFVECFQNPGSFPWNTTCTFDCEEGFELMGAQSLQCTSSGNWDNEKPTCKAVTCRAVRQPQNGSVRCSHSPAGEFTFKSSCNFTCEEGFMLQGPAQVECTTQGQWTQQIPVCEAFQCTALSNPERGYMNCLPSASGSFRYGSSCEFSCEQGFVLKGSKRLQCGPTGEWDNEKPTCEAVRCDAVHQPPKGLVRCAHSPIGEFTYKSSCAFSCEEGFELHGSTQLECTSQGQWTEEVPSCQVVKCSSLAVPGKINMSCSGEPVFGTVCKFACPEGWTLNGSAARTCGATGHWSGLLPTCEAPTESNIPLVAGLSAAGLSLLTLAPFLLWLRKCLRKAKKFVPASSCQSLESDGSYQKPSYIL
Chain of Retinoic acid receptor RXR-alpha (Homo sapiens) (P19793 whole entry, looked up, the tested form may be a part): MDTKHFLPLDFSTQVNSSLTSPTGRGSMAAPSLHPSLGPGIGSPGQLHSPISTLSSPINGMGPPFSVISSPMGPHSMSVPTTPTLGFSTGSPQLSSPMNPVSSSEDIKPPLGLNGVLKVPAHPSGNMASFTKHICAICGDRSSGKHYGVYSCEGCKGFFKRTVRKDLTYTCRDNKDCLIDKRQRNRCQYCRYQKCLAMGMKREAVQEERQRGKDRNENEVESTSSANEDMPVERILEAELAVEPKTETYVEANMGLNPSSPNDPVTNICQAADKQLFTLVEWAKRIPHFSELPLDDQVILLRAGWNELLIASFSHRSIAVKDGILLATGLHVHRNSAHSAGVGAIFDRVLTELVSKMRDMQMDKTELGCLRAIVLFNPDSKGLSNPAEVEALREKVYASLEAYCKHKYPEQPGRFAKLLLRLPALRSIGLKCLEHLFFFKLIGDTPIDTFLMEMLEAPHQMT

NC(=O)c1c(Cl)cccc1Cl
active: [9] 0.36 µM
not listed: [5] | [6] | [13] | [20]
inactive: all other assays above

CC(C)Cc1ccc(C(C)C(=O)O)cc1 (stereo not given)
active: [2] 31 µM | [3] 142 µM
not listed: [5] | [6] | [8] | [10] | [11] | [12] | [14]
inactive: all other assays above

CC(=O)OC(C)(C)C1CC=C(C)CC1 (stereo not given)
active: [1] 33.3 µM | [7] 28.4 µM | [9] 33.8 µM | [15] 31 µM | [17] 31.3 µM | [18] 29.8 µM | [19] 31.3 µM
not listed: [3] | [5] | [6] | [14] | [20]
inactive: all other assays above

COc1ccccc1NC(=O)CC(C)=O
active: [9] 37 µM
not listed: [2] | [5] | [6] | [11] | [14] | [20]
inactive: all other assays above

Nc1ccc(N)c([N+](=O)[O-])c1
active: [15] 13.6 µM
not listed: [6]
inactive: all other assays above

CC(=O)c1ccc(C)cc1
inactive: [1] | [2] | [4] | [7] | [13] | [15] | [16] | [17] | [18] | [19]

CC(C)(CO)CO
inactive: [1] | [3] | [4] | [7] | [11] | [15] | [16] | [17] | [18] | [19]

CC(=O)CCC=C(C)CCC=C(C)C
active: [1] 31.5 µM | [8] 36.6 µM | [9] 4.33 µM
not listed: [3] | [5] | [6] | [10] | [20]
inactive: all other assays above

OCCN1CCOCC1
not listed: [6] | [8] | [10] | [12]
inactive: all other assays above

O=C1OC2(c3ccc(O)cc3Oc3cc(O)ccc32)c2ccccc21
active: [7] 20 µM | [9] 0.896 µM | [19] 20 µM
not listed: [2] | [5] | [6] | [13] | [14] | [20]
inactive: all other assays above

CCCCOCCOCCO
not listed: [2] | [3] | [8] | [9] | [11] | [12] | [13] | [14]
inactive: all other assays above

COC(=O)c1ccc(C(=O)OC)cc1
not listed: [3] | [8] | [10] | [20]
inactive: all other assays above

CCCO[Si](OCCC)(OCCC)OCCC
not listed: [2] | [5] | [6] | [9] | [10] | [14] | [20]
inactive: all other assays above

O=S1(=O)CC(Cl)(Cl)C(Cl)(Cl)C1
active: [1] 0.408 µM | [4] 1.02 µM | [7] 0.191 µM | [15] 0.611 µM | [16] 1.33 µM | [17] 0.961 µM | [18] 0.537 µM | [19] 0.327 µM
not listed: [5] | [6] | [20]
inactive: all other assays above
